Compound activity deposited in PubChem by National Center for Advancing Translational Sciences (NCATS).
Hits are enriched below; roughly 7.3% of the tested compounds scored in any of these assays.
Rab9 promoter act: activates the Rab9 promoter | actives 2.8% (n = 320,000) | Huh7 Rab9 promoter-luciferase reporter, luminescence, 24 h | Potency, µM (doses to about 9.22 µM), for inactives: top-dose activation, negative = inhibition, hits mostly activators; note: % of control where 0% means no effect; nearly all actives have a fitted effect of over 60% in size
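Cell-based reporter: Huh7 stable for Rab9 promoter-driven luciferase, plated in reduced-serum medium with 10% FBS at 1500 cells/well, compound-treated 24 h at 37 °C, luminescence read after 10 min reagent.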
ELG1 genotox: inducers of genotoxicity in HEK293T ELG1-luciferase cells. actives 1.3% (n = 330,000). HEK293T ELG1-luciferase reporter, luminescence, 16 h. Potency, µM (highest dose often 46 µM), for inactives: at the top dose activity change, positive = activation, usual class: activators; note: % of control where 0% means no effect; nearly all actives have a fitted effect of over 60% in size
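Reporter readout depends on ELG1 protein level, which increases with genetic stress. After 16 hr compound exposure at 37 °C, luciferase activity was quantified using ONE-Glo.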
uPA surface inh: cell surface uPA generation inhibition. cell surface uPA generation assay, qHTS. Potency, µM (highest dose often 38.3 µM), inactives show at the highest dose activity change, negative = inhibition, actives largely listed as inhibitors. actives 0.31% (n = 330,000). AID 540303; active = well fitted inhibition curve with a large enough effect; inconclusive = small, poorly fitted or top-dose-only effect; inactive = no such curve, though single readings can be large or run the other way; tested in mouse RAW 264.7 cells; note: % is set by controls: 0 for no effect and ±100 for the full control effect; nearly all actives have a fitted effect of over 55% in size
SMN2 splice up: SMN2 splice variant enhancement | HEK293 SMN2-luciferase splicing reporter, luminescence, 30-36 h | actives 2.8% (n = 210,000) | Potency, µM (titrated, usually from 46.1 µM), for inactives: top-dose activity change, positive = activation, actives largely listed as activators; note: % of control where 0% means no effect; nearly all actives have a fitted effect of over 55% in size
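qHTS luciferase splicing reporter: luminescence rises when SMN2 exon 7 is included in transfected HEK293 cells. Compound exposure lasted 30-36 h at 37C, with 4.5 mM final sodium butyrate as control, followed by a ONE-Glo read.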
NPC1 prom act: NPC1 promoter activation; Potency, µM (highest dose often 9.22 µM), inactives show at the top dose activation, most hits filed as activators; AID 485313; actives 2.4% (n = 320,000); Huh7 NPC1 promoter luciferase reporter, 24 h; note: % of control where 0% means no effect; nearly all actives have a fitted effect of over 60% in size
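Stable NPC1-promoter luciferase Huh7 line; cpd (DMSO) 24 h, 37 °C, 5% CO2; Amplite luciferase reagent 10 min RT; luminescence readout. qHTS format.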
FLuc modulator: counter-screen for miR-21 project: firefly luciferase inhibitors or activators. P08659. purified FLuc, Km substrates, luminescence inhibition. Potency, µM (highest dose often 57.5 µM), for the others: top-dose activity change, negative = inhibition, usual class: inhibitors. actives 6.9% (n = 360,000). AID 588342;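 note: plate controls were vehicle for no effect and reference inhibitor for full effect; nearly all actives have a fitted effect of over 55% in size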
Target sequence (P08659 whole entry, looked up): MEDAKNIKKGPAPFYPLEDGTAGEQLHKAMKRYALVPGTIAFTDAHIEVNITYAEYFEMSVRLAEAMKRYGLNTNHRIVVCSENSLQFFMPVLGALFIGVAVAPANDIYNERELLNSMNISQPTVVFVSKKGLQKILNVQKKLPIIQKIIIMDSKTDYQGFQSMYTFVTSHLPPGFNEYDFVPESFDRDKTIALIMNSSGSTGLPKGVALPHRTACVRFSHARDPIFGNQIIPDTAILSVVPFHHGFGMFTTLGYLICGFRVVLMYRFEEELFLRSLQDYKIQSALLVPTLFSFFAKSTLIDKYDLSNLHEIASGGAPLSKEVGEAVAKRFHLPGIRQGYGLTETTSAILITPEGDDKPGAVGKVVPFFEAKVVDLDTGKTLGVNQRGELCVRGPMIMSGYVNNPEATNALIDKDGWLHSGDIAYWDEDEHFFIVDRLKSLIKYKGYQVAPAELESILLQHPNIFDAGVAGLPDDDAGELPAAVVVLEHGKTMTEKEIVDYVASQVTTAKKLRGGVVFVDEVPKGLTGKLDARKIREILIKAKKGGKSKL
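Purified P. pyralis luciferase (10nM final) with 10uM D-luciferin and 10uM ATP (Km levels) in 50mM Tris acetate pH 7.5, 10mM Mg acetate, 0.01% Tween-20, 0.05% BSA; qHTS 6-point titration, ~60 µM downward; luminescence read.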
Starred values were filed as active, the others as inactive; [ ] = another dose, or the depositor's remark. Unless noted, calls come from the whole dose curve; as a rule, active = well fitted curve in the direction sought with a large enough effect; inconclusive = small, poorly fitted or top-dose-only effect, or another doubt; inactive = no such curve, though single readings can be large; an effect the other way counts as inactive or inconclusive. Potency is the fitted concentration of half-maximal effect.

For N#Cc1c(/N=C/c2cccnc2)sc2c1CCCC2 the results were Rab9 promoter act -4.1%, ELG1 genotox 2.7%, uPA surface inh -2.1%, NPC1 prom act -2.7% and FLuc modulator 2.69µM*.
`O=C(Cc1ccccc1)Nc1nnc(-c2cccs2)s1` gave Rab9 promoter act inconclusive, ELG1 genotox inconclusive, uPA surface inh -4.0%, SMN2 splice up inconclusive, NPC1 prom act inconclusive and FLuc modulator -1.3%.
`O=C(CCn1cnc2ccccc2c1=O)NCc1ccccc1` gave FLuc modulator -4.4%.
`CC1CCN(c2ccc(NC(=O)Cn3c(=O)oc4ccccc43)cc2)CC1` gave Rab9 promoter act 0.4%, ELG1 genotox 3.4%, uPA surface inh -3.1%, NPC1 prom act 0.0% and FLuc modulator 1.6%.
`O=c1n(Cc2ccccc2)nc2n1-c1ccccc1SC2` gave Rab9 promoter act inconclusive, ELG1 genotox 7.9%, uPA surface inh 4.5%, NPC1 prom act inconclusive and FLuc modulator -18.4%.
O=C1CN(C(=O)CSc2nncs2)c2ccccc2N1 was read as Rab9 promoter act -4.0%, ELG1 genotox 0.8%, uPA surface inh -0.3%, SMN2 splice up -1.4%, NPC1 prom act -4.9% and FLuc modulator -3.8%.
For CC(C)c1ccc(C(=O)Nc2cccc3cccnc23)cc1 the results were SMN2 splice up 8.1% and FLuc modulator 9.53µM*.
COc1cccc(N2CCN(C(=O)CCc3c(C)nc4c(c3C)c(=O)n(C)c(=O)n4C)CC2)c1 was read as SMN2 splice up -9.0% and FLuc modulator -3.6%.
Screening CCOc1ccc2nc(Cl)sc2c1 returned Rab9 promoter act 4.3%, ELG1 genotox -0.4%, uPA surface inh 5.4%, SMN2 splice up 10.3%, NPC1 prom act 0.7% and FLuc modulator -11.3%.
For COC(=O)c1ccccc1NC(=O)c1c(O)c2c([nH]c1=O)CCCC2 the results were Rab9 promoter act 2.8%, ELG1 genotox 1.6%, uPA surface inh -4.8%, SMN2 splice up 9.4%, NPC1 prom act 4.0% and FLuc modulator 21.3µM*.
For Cc1nn(C)cc1C(=O)Nc1ccc2c(c1)OCCO2 the results were Rab9 promoter act 3.16µM*, ELG1 genotox inconclusive, uPA surface inh -0.5%, NPC1 prom act 4.47µM* and FLuc modulator 12µM*.
For CCc1nn(CC(=O)NC(C)CC)c(=O)c2cc3c(OC)cccc3n12 (stereo not given) the results were SMN2 splice up 4.7% and FLuc modulator 2.3%.
`O=C(O)COCC(=O)Nc1ccc2c(c1)oc1ccccc12` gave Rab9 promoter act -0.4%, ELG1 genotox 1.1%, uPA surface inh 2.4%, NPC1 prom act -1.6% and FLuc modulator 16.9µM*.
`CNC(=O)C1CC(=O)N(CCc2ccc(OC)c(OC)c2)C(=Nc2ccc(F)cc2)S1` (stereo not given) gave Rab9 promoter act -2.9%, ELG1 genotox -5.4%, uPA surface inh -4.4%, NPC1 prom act 0.7% and FLuc modulator -2.0%.
For COc1ccc(C2=NN(S(C)(=O)=O)C(c3cccs3)C2)cc1OC (stereo not given) the results were Rab9 promoter act inconclusive, ELG1 genotox 15.8%, uPA surface inh -7.5%, NPC1 prom act inconclusive and FLuc modulator 16.9µM*.
`Nc1ccc(-c2cnc(-c3ccc(N)cc3)nc2)cc1` gave Rab9 promoter act 1.58µM*, ELG1 genotox inconclusive, uPA surface inh -3.9%, SMN2 splice up 3.55µM*, NPC1 prom act 1.12µM* and FLuc modulator 3.38µM*.
Screening CSc1nc(-c2ccc(Cl)cc2)c(C#N)c(=O)[nH]1 returned Rab9 promoter act 0.5%, ELG1 genotox 0.0%, uPA surface inh 6.3%, SMN2 splice up 3.0%, NPC1 prom act 0.2% and FLuc modulator inconclusive.
Screening O=C1Nc2ccccc2/C1=C/C(=O)c1cccs1 returned Rab9 promoter act 15.3%, ELG1 genotox -5.6%, uPA surface inh -10.7%, SMN2 splice up inconclusive, NPC1 prom act -3.2% and FLuc modulator 15.1µM*.
N/C(=N\OC(=O)c1ccccc1Cl)c1cccc([N+](=O)[O-])c1 was read as Rab9 promoter act 0.891µM*, ELG1 genotox 2.59µM*, uPA surface inh -4.1%, NPC1 prom act 1.41µM* and FLuc modulator 1.2µM*.
`CC(=O)Nc1cccc(C(=O)/C=C/c2cccs2)c1` gave Rab9 promoter act inconclusive, ELG1 genotox 0.3%, uPA surface inh -3.2%, SMN2 splice up 8.2%, NPC1 prom act 23.2% and FLuc modulator 13.5µM*.
For Nc1ccccc1C(=O)C[C@@H](N)C(=O)O the results were SMN2 splice up -0.2%.
O=C(COC(=O)c1cccnc1Cl)c1ccc(OC(F)F)cc1 was read as Rab9 promoter act 8.0%, ELG1 genotox 0.3%, uPA surface inh -4.3%, SMN2 splice up 1.4%, NPC1 prom act -0.8% and FLuc modulator 5.36µM*.
Cc1ccc(NC(=O)c2ccc(Cl)cc2Cl)cc1O was read as Rab9 promoter act inconclusive, ELG1 genotox inconclusive, uPA surface inh inconclusive, NPC1 prom act inconclusive and FLuc modulator 8.49µM*.
For CC1(C)OC(=O)N(c2ccccc2)C12C=Cc1c(ccc3ccccc13)O2 (stereo not given) the results were Rab9 promoter act -6.9%, ELG1 genotox -6.4%, uPA surface inh 6.3%, SMN2 splice up -30.5%, NPC1 prom act 1.0% and FLuc modulator 3.0%.
`Cc1ccc2nc(N3CCOCC3)c(C=O)cc2c1` gave Rab9 promoter act 12.7%, ELG1 genotox inconclusive, uPA surface inh 6.1%, NPC1 prom act 22.8% and FLuc modulator 21.3µM*.
`O=C(CCc1ccccc1)NC(=S)Nc1cccc(Br)c1` gave Rab9 promoter act -2.0%, ELG1 genotox 1.0%, uPA surface inh -2.8%, SMN2 splice up -1.3%, NPC1 prom act -0.9% and FLuc modulator -2.3%.
`COc1cccc(/C=N/NC(=S)Nc2cccnc2)c1` gave Rab9 promoter act 7.7%, ELG1 genotox 8.8%, uPA surface inh -7.8%, SMN2 splice up -4.6%, NPC1 prom act 8.4% and FLuc modulator 15.1µM*.
`c1ccc(-n2ncc3c(NC4CCCCCC4)ncnc32)cc1` gave Rab9 promoter act 1.78µM*, ELG1 genotox inconclusive, uPA surface inh inconclusive, NPC1 prom act 1.78µM* and FLuc modulator 2.69µM*.
Screening O=C(OCc1nnc(-c2ccccc2)o1)c1ccc2ccccc2n1 returned Rab9 promoter act 13.5%, ELG1 genotox inconclusive, uPA surface inh 0.5%, SMN2 splice up -7.6%, NPC1 prom act -2.0% and FLuc modulator inconclusive.
